Assay [1] concerns PRMT1 (protein arginine N-methyltransferase 1). The assay is described as follows: PRMT1 binders on small-molecule microarrays, primary screen, biochemical, small-molecule microarray, 635 nm fluorescence (AID 1088).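 Also: binding of Prmt1 protein to compounds spotted on small-molecule microarray slides.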 To be noted: small-molecule microarray binding, higher = more signal.
The nature of assay [2]: yeast growth modulation, basal conditions, primary screen, YJM789 clinical isolate, OD600, 24 h (AID 1089).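 Also: growth of clinical yeast isolate S. cerevisiae YJM 789 seeded 1000 cells per well; test concentration not given here.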 To be noted: S. cerevisiae YJM789 growth, higher = more signal, called active from +8 up or from −8 down.
Assay [3] is described as follows: fission yeast growth modulation, primary screen, strain 972, OD600, 24 h, no modulator (AID 1090).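 Also: basal condition with compound alone and no growth modifier present; test concentration not given here.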 To be noted: S. pombe 972 growth, higher = more signal, called active from +8 up or from −8 down.
The nature of assay [4]: S. cerevisiae growth modulation with rapamycin, primary screen, strain BY4716, OD600, 96 h (AID 1091). Also: test concentration not given here. To be noted: higher = more signal, called active from +8 up or from −8 down.
For assay [5], the target named is Torsin-1A-interacting protein 2 (Homo sapiens) (UniProt Q8NFQ8). The assay is described as follows: LULL1 binders on small-molecule microarray, primary screen, cell lysate, human LULL1 lysate, 635/667 nm fluorescence (AID 1092).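 Also: probe is lysate of COS7 cells overexpressing human LULL1; score merges per-feature 667 nm fluorescence with signal-to-noise.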 Particulars: hLULL1 lysate binding, 635 nm fluorescence, higher = more signal.
A short description of assay [6]: E. coli growth modulation, two-sided OD650, primary screen, E. coli filamentation project, strain DRC41, 24 h (AID 1093).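 Also: MC1000 strain lacking acrAB efflux and sulA so SOS filamentation is blocked; test concentration not given here.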 Particulars: OD650, 24 h, higher = more signal, called active from +8 up or from −8 down.
The nature of assay [7]: small-molecule microarray binders of probe aLefty2, primary screen, biochemical, biotinylated probe, 635/667 nm fluorescence (AID 1094).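 Also: score merges spot fluorescence near 667 nm with spot signal-to-noise ratio.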 To be noted: higher = more signal.
The test system of assay [8] is Noggin (protein binding on small-molecule microarray). The assay is described as follows: Noggin binders on small-molecule microarray, primary screen, biochemical, 635/667 nm fluorescence (AID 1095).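 Also: score merges 667 nm feature fluorescence with signal to noise over triplicate slides.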 To be noted: 635 nm fluorescence, higher = more signal.
Assay [9] has as its target Neurogenic locus notch homolog protein 3 (Homo sapiens) (UniProt Q9UM47). The assay is described as follows: NOTCH3 binders on small-molecule microarray, primary screen, biochemical, 635/667 nm fluorescence (AID 1096). Particulars: NOTCH3 binding, 635 nm fluorescence, higher = more signal.
Assay [10] is described as follows: small-molecule microarray binders of probe aEGFR, primary screen, biochemical, biotinylated probe, 635/667 nm fluorescence (AID 1097).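 Also: probe is a biotinylated anti-EGFR antibody binding compounds printed on slides; score combines fluorescence near 667 nm and signal to noise of each spot.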 To be noted: higher = more signal.
The test system of assay [11] is Plasmodium falciparum Sir2 (PF13_0152, Sir2A). The assay is described as follows: pfSir2 binders on small-molecule microarrays, primary screen, biochemical, small-molecule microarray, 635 nm fluorescence (AID 1098).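 Also: score merges spot fluorescence intensity with its signal-to-noise ratio.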 Particulars: small-molecule microarray binding, fluorescence 635 nm; higher = more signal.
The nature of assay [12]: small-molecule microarray binders of probe aDKK1, primary screen, biochemical, biotinylated probe, 635/667 nm fluorescence (AID 1099).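 Also: score merges 667nm spot fluorescence with signal to noise across triplicate slides; reference of the scale not given here.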 To be noted: higher = more signal.
Assay [13] in a line: small-molecule microarray binders of probe aCHRDL2, primary screen, biochemical, biotinylated probe, 635/667 nm fluorescence (AID 1100). To be noted: higher = more signal.
Assay [14] is described as follows: splicing luciferase reporter signal modulators, primary screen, spliceosome inhibition project, cell-based, HEK293, splice +/- reporter (AID 1101).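 Also: HEK293 cells carrying a splicing-competent luciferase reporter gene; test concentration not given here.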 Particulars: luminescence, 24 h, higher = more signal, called active from +8 up or from −8 down.
Assay [15] addresses Fibroblast growth factor 10 (Homo sapiens) (UniProt O15520). The assay is described as follows: FGF10 binders on small-molecule microarrays, primary screen, biochemical, small-molecule microarray, 635 nm fluorescence (AID 1102). To be noted: FGF10 binding, fluorescence 635 nm, higher = more signal.
The subject of assay [16] is glycogen synthase kinase-3 (GSK3A per assay name; protocol says GSK3B). The assay is described as follows: GSK3 binders on small-molecule microarrays, primary screen, biochemical, small-molecule microarray, 635 nm fluorescence, GSK3A (AID 1103). Also: the record names both GSK3A and GSK3B. Particulars: small-molecule microarray binding, fluorescence 635 nm; higher = more signal.
In assay [17] the target is Epidermal growth factor receptor (Homo sapiens) (UniProt P00533). The assay is described as follows: EGFR binders on small-molecule microarrays, primary screen, biochemical, small-molecule microarray, 635 nm fluorescence (AID 1104).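 Also: score merges 667 nm emission intensity with spot signal to noise over triplicate slides.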 To be noted: EGFR binding, higher = more signal.
The target of assay [18] is Follistatin-related protein 3 (Homo sapiens) (UniProt O95633). The assay is described as follows: FSTL3 binders on small-molecule microarrays, primary screen, biochemical, small-molecule microarray, 635 nm fluorescence (AID 1105).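 Also: score merges emission near 667 nm and signal to noise per printed spot across three slides.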 To be noted: FSTL3 binding, higher = more signal.
In assay [19] the target is Dickkopf-related protein 1 (Homo sapiens) (UniProt O94907). The assay is described as follows: DKK1 binders on small-molecule microarrays, primary screen, biochemical, small-molecule microarray, 635 nm fluorescence scan (AID 1106).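 Also: score merges emission near 667 nm with signal to noise over three replicate slides.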 To be noted: DKK1 binding, higher = more signal.
Assay [20] deals with Inhibin beta A chain (activin A). The assay is described as follows: INHBA (activin A) binders on microarrays, primary screen, biochemical, small-molecule microarray, 635 nm fluorescence scan (AID 1107).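 Also: mouse activin A protein probed at 4.33 µg/mL on printed slides; score merges bound-protein fluorescence near 667 nm with spot signal-to-noise.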 Particulars: small-molecule microarray binding, higher = more signal.

Activity calls are given as the source filed them.

The text below walks through data of PubChem BioAssay.

Torsin-1A-interacting protein 2 (Homo sapiens), sequence (Q8NFQ8 whole entry, looked up): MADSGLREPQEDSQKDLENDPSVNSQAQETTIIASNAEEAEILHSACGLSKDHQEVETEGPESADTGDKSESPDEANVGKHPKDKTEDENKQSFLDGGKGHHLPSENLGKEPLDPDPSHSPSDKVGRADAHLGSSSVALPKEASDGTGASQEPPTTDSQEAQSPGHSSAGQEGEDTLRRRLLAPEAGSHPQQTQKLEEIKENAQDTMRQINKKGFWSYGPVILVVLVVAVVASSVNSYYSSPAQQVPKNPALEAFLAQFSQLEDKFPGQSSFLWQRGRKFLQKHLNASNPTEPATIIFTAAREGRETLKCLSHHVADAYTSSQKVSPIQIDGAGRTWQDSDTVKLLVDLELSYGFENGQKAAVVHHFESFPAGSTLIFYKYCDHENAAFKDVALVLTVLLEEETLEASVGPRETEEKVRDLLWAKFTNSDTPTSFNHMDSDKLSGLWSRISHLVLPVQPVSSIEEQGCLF
Epidermal growth factor receptor (Homo sapiens), sequence (P00533 whole entry, looked up): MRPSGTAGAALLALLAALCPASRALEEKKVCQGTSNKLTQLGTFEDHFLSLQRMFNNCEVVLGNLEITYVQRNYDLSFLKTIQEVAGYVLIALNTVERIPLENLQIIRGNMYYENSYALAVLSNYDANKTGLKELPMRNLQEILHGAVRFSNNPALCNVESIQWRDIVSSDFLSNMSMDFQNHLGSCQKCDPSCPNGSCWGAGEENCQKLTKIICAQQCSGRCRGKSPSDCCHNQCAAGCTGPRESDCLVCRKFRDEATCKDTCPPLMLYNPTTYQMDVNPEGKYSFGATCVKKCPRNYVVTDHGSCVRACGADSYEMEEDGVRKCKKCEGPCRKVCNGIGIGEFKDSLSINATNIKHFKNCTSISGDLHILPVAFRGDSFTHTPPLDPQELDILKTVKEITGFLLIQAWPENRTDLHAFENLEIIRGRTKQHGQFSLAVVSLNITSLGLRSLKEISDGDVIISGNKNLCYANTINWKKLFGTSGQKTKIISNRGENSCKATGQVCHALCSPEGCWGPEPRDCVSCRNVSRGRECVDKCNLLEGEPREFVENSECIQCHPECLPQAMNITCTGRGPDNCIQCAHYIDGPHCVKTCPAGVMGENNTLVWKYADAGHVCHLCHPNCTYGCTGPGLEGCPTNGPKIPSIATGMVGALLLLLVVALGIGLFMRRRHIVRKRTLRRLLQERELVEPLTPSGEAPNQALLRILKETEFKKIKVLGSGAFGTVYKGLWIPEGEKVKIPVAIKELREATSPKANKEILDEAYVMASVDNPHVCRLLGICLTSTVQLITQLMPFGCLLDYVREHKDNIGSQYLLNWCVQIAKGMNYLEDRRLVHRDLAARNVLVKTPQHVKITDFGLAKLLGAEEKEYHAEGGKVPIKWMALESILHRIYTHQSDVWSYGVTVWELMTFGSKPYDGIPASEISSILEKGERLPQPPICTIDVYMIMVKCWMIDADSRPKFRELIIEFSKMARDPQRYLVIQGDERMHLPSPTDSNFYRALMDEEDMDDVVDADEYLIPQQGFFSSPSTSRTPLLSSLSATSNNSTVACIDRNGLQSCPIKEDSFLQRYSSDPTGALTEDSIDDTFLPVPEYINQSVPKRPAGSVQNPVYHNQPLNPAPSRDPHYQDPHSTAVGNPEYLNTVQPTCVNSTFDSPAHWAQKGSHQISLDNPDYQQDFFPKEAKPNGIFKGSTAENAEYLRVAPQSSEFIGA
Follistatin-related protein 3 (Homo sapiens), sequence (O95633 whole entry, looked up): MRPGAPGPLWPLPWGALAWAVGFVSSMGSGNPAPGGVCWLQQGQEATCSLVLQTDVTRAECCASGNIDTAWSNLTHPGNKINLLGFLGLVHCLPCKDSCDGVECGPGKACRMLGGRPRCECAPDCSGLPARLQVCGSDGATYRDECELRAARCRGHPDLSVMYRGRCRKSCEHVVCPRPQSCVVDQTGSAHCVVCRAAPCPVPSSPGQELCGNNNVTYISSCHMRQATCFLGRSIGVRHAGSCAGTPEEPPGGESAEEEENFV
Fibroblast growth factor 10 (Homo sapiens), sequence (O15520 whole entry, looked up): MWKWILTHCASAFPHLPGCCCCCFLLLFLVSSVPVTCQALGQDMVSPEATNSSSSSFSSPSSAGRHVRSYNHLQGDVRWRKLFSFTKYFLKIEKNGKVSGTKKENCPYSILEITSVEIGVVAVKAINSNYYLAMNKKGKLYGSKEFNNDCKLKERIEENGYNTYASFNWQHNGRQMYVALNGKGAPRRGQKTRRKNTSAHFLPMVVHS
Dickkopf-related protein 1 (Homo sapiens), sequence (O94907 whole entry, looked up): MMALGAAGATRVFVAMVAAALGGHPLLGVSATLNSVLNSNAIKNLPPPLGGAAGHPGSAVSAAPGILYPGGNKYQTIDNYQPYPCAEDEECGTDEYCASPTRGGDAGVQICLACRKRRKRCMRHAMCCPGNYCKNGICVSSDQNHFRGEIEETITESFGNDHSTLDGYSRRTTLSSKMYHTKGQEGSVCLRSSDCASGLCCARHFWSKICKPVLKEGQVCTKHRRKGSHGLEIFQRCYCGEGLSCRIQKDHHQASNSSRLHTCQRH
Neurogenic locus notch homolog protein 3 (Homo sapiens), sequence (Q9UM47 whole entry, looked up): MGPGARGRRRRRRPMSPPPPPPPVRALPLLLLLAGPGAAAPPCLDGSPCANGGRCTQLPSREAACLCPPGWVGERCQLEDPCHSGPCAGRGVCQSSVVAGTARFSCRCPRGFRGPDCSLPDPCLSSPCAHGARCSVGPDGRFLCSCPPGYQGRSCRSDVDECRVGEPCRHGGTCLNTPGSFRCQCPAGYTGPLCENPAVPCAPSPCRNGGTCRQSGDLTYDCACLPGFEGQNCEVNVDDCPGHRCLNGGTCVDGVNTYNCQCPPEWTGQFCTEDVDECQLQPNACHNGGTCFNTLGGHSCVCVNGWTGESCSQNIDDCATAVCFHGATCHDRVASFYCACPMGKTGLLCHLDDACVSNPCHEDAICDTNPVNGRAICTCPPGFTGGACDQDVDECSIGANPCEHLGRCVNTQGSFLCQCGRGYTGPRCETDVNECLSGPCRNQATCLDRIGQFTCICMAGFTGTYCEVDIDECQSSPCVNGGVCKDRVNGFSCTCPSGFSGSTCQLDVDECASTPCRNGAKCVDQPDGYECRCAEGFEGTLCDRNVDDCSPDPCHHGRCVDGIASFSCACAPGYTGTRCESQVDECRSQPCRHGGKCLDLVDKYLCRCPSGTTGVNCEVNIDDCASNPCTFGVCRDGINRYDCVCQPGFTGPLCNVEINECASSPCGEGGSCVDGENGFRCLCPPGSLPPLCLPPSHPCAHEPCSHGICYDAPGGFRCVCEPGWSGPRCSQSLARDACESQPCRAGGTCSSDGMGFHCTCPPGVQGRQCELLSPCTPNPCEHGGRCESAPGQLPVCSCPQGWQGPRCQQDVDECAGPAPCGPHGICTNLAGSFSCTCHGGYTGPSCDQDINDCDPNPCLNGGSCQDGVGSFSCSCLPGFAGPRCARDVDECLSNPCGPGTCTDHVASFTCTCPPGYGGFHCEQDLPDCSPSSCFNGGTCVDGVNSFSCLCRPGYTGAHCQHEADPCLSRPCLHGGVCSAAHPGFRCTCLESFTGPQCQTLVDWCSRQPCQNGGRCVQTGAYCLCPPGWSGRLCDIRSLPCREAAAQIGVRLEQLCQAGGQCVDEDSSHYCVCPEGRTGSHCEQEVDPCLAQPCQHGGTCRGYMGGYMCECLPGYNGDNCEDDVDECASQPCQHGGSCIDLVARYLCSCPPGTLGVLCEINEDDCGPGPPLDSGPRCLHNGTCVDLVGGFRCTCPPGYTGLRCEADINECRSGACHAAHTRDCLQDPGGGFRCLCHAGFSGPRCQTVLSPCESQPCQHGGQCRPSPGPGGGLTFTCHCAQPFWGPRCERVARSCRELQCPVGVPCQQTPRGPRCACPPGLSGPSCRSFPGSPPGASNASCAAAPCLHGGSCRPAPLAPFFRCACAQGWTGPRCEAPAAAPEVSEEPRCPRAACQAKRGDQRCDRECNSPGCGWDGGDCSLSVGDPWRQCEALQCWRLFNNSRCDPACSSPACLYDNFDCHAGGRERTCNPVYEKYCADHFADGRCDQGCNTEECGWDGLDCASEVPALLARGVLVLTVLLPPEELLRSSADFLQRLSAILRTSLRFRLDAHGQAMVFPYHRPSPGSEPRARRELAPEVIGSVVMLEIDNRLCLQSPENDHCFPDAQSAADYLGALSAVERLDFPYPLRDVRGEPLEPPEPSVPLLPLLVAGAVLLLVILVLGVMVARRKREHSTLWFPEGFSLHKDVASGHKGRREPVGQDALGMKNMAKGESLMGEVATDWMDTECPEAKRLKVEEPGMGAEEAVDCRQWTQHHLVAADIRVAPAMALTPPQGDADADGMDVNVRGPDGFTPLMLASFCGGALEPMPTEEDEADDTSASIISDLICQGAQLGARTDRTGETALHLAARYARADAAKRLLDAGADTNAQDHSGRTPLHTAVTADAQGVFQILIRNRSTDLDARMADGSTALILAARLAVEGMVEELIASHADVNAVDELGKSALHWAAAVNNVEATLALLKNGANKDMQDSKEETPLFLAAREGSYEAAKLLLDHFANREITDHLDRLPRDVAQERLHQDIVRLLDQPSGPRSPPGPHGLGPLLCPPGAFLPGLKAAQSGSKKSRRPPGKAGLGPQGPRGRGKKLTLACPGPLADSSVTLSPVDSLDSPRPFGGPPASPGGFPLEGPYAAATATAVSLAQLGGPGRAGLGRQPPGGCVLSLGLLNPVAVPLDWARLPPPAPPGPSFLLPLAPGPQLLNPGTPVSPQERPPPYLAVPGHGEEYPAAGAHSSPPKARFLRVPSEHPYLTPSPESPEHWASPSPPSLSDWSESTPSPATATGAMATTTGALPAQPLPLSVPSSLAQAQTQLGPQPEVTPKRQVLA

Take `CC(C)CON=C1[C@H]2CCn3c(=O)n(-c4ccccc4)c(=O)n3[C@H]2[C@H](O)[C@@H]2O[C@H]12`: the composite z-score in assay [1] is -0.317; in [5], -0.381; in assay [7] it was -0.149; in assay [8] it was 0.302; in assay [9], 0.837; in assay [10] it was -0.228. For the same compound, the composite z-score in assay [11] was 0.734; in assay [12], -0.217; in [13], -0.481; in assay [15], 0.229; in [16], 0.298; in assay [17], 0.481. The composite z-score is 0.532 in [18], 1.2 in assay [19] and -0.0603 in assay [20]. Further, the z-score was -0.476 (inactive) in assay [2]; 0.0606 (inactive) in assay [3]; -0.369 (inactive) in assay [4]; 0.343 (inactive) in [6]; -0.271 (inactive) in assay [14].

On to `O=C1C2C=CC(C(O)c3ccc([N+](=O)[O-])cc3)N(Nc3ccc([N+](=O)[O-])cc3)C2C(=O)N1c1ccccc1` (stereo not given), for which the composite z-score in assay [1] was 1.46; in assay [5] it was 3.28; in assay [7] it was 0.198; in assay [8], -0.238; in [9] it was 1.04; in assay [10], 0.387. Besides, the composite z-score was 0.867 in assay [11]; 0.969 in assay [12]; 0.539 in assay [13]; 0.818 in [15]; 1.29 in [16]; 0.301 in assay [17]. In addition, the composite z-score was 0.255 in [18], -0.12 in [19] and 0.69 in [20]. The z-score in [2] is 0.664 (inactive); in assay [3], 1.53 (inactive); in [4], 3.26 (inactive); in assay [6], -0.956 (inactive); in assay [14], -0.291 (inactive).

Regarding `CO[C@H]([C@@H](C)[C@H](OC)c1ccccc1)[C@H](C)[C@@H](OC)[C@H](C)C(C)=O`, the composite z-score in assay [1] is -0.694; in assay [5] it was -0.391; in [7] it was -0.0159; in [8], -0.233; in assay [9] it was -0.177; in [10] it was -0.0996. The composite z-score in assay [11] was -0.275; in assay [12], -0.442; in assay [13] it was -0.117; in assay [15], 0.173; in assay [16], -0.641; in assay [17], -0.577. In addition, the figures for the composite z-score in assay [18], in [19] and in assay [20] were -0.523, 0.345 and 0.782, respectively. For the same compound, the z-score in assay [2] is 0.474 (inactive); in assay [3], -0.0357 (inactive); in assay [4] it was -0.175 (inactive); in assay [6], 0.243 (inactive); in [14] it was 0.116 (inactive).

With `CO[C@@H]1COC(=O)CCC[C@@H](C)[C@H](OC)COC(=O)[C@H](Cc2ccccc2)NC(=O)CC=C[C@H]1C`, the composite z-score in assay [1] is -0.256; in [5], -2.01; in assay [7] it was -0.178; in [8] it was 0.76; in [9], -1.25; in [10], -0.127. The composite z-score in assay [11] was 0.637; in [12], -0.485; in [13] it was -0.497; in assay [15], -0.974; in [16], -0.999; in assay [17], 0.231. For the same compound, the composite z-score in assay [18] was 0.507; in assay [19], 0.915; in [20], 1.6. In addition, the z-score in assay [2] was 0.449 (inactive); in assay [3] it was -0.529 (inactive); in assay [4] it was -0.341 (inactive); in [6] it was 0.0728 (inactive); in assay [14], -0.491 (inactive).

Regarding `COc1cccc([C@@H]2Oc3ccc(Br)cc3C(=O)[C@H]2O)c1`, the composite z-score in [1] is -0.366; in assay [5], 1.49; in assay [7], -0.0615; in [8], 1.13; in [9], 0.834; in [10], -0.0828. For the same compound, the composite z-score is 0.237 in [11]; -0.257 in [12]; -0.423 in [13]; 1.19 in assay [15]; 0.101 in assay [16]; 0.312 in assay [17]. Further, the composite z-score in assay [18] turned out to be 0.892; in assay [19], 0.221; in assay [20], 0.287. The z-score in [2] is -2.84 (inactive); in [3] it was -10.6 (active); in assay [4], -1.5 (inactive); in assay [6] it was 0.9 (inactive); in [14] it was -1.7 (inactive).
